This is a sample that favours compounds with a hit; in the whole collection about 19% have one here.
HT1080 IDH1KD tx: toxicity to HT-1080 IDH1 knockdown cells (counter line); HT-1080 IDH1 knockdown viability, ATP luminescence, 48 h; Potency, µM (series often up to 46.1 µM), without a hit: at the highest dose activity, negative = toxicity, actives largely listed as cytotoxic; 2% of 360,000 active; AID 686971;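 note: potency is the fitted concentration of half-maximal effect; 0% = DMSO wells and -100% = cell-free medium wells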
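CellTiter-Glo luminescence after 48 h compound exposure at 37 degrees C of IDH1-knockdown HT-1080 cells in 5% FBS RPMI. %Activity scaled between DMSO wells and cell-free media wells, with curves fitted and assigned curve classes.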
TDP1 cell noCPT: qHTS for Inhibitors of human tyrosyl-DNA phosphodiesterase 1 (TDP1): qHTS in cells in absence of CPT; DT40 Tdp1-/- hTDP1 cells, no CPT, ATP luminescence, 48 h; Potency, µM (doses to about 46.2 µM), without a hit: top-dose activity change, negative = growth inhibition, actives largely listed as inhibitors; 15% of 420,000 active; AID 686978, 2013; note: potency is the fitted concentration of half-maximal effect; nearly all actives have a fitted effect of over 55% in size
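Stably hTDP1-transfected Tdp1-null chicken DT40 cells were treated with library compounds minus camptothecin and grown for at least 48 hr at 37 °C, after which cellular ATP was quantified by luminescence.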
DT40 TDP1 CPT: growth inhibition of DT40 Tdp1-/-;hTDP1 cells with camptothecin (screen for TDP1 inhibitors). chicken DT40 Tdp1-/-;hTDP1 cells + 20 nM CPT, ATP luminescence, 48 h. Potency, µM (titrated, usually from 46.2 µM), without a hit: at the top dose activity change, negative = growth inhibition, hits mostly inhibitors. 12% of 420,000 active; note: potency is the fitted concentration of half-maximal effect; nearly all actives have a fitted effect of over 55% in size
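Chicken DT40 Tdp1-/- cells complemented with human TDP1, 400 cells/well, exposed to compounds plus 20 nM camptothecin for at least 48 h at 37 C; viability read as ATP content by CellTiter-Glo luminescence.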
IL1B secr inh: inhibitors of inflammasome signaling (IL-1 beta secretion) | 4.7% of 360,000 active | THP-1 LPS/ATP IL-1B secretion, AlphaLISA, 16 h; hits give low values | activity change, % at 57.5 µM; in the data active = activity change below about -50%; inconclusive = mostly about -30% to -49%
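THP-1 cells pretreated 1 hr with compounds (up to 57.5 uM final), then stimulated with LPS (250 ng/mL final) plus ATP (1.25 mM final); secreted IL-1B measured by AlphaLISA after 16 hr, decreased signal indicating inhibition.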
HT1080NT lethal: kills 2HG-producing HT-1080-NT fibrosarcoma cells | HT-1080-NT fibrosarcoma viability, CellTiter-Glo ATP luminescence, 48 h | 1.6% of 360,000 active | AID 686970 | Potency, µM (top dose mostly 46.1 µM), without a hit: at the highest dose activity, negative = less viability, usual class: cytotoxic;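 note: NT is the 2HG producing partner of a matched IDH1 knockdown line; potency is the fitted concentration of half-maximal effect; 0% = DMSO-treated cells and -100% = media-only wells without cells; nearly all actives have a fitted effect of over 55% in size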
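Viability by CellTiter-Glo luminescence after 48 h compound exposure at 37C of HT-1080-NT cells (750/well, RPMI, 5% FBS). % activity scaled between DMSO wells and medium-only wells, then curve-fitted and categorized by curve class.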
An asterisk follows results filed as active; ? = inconclusive; · = no result shown; [ ] = dose if it differs, or a comment. Unless noted, calls come from the whole dose curve; as a rule, active = well fitted curve in the direction sought with a large enough effect; inconclusive = small, poorly fitted or top-dose-only effect, or another doubt; inactive = no such curve, though single readings can be large; an effect the other way counts as inactive or inconclusive. Unless noted, % is set by controls: 0 for no effect and ±100 for the full control effect.

SMILES	HT1080 IDH1KD tx	TDP1 cell noCPT	DT40 TDP1 CPT	IL1B secr inh	HT1080NT lethal
COc1ccc(NC(=O)Nc2nnc(-c3ccncc3)s2)cc1	-3.4%	23.1µM*	23.1µM*	-89.6*	-2.6%
CC(C)c1ccc(/C=N/NC(=O)c2nnn(-c3nonc3N)c2CSC2=NCCS2)cc1	?	20.6µM*	?	-86.9*	-13.2%
O=c1oc2cccnc2n1CCS(=O)(=O)c1ccc(F)cc1	-3.0%	-17.5%	-3.5%	-66.2*	-11.2%
COc1ccc(C(=O)/C=C/c2ccccc2)c(O)c1	-22.9%	23.1µM*	?	-99.0*	-26.7%
Cc1nc(N2N=C(c3ccc(Cl)cc3)CC2c2ccco2)sc1C(=O)N(C)C (stereo not drawn)	?	16.4µM*	20.6µM*	?	-24.0%
CSCCC(NC(=O)c1ccccc1)C(=O)NCCc1ccc2c(c1)OCCO2 (stereo not drawn)	-29.4%	3.5%	-9.3%	-10.7	-15.1%
COc1cccc(Nc2nc(-c3cccs3)nc3ccccc23)c1	?	23.1µM*	?	-57.8*	16.4µM*
COc1cccc(C2(CC(=O)N3CCC(c4nc5ccccc5o4)CC3)CC(=O)N(C)C2=O)c1 (stereo not drawn)	·	0.7%	6.9%	·	·
O=[N+]([O-])c1ccc(Cl)c(-c2ccc(/C=N/c3c(-c4ccco4)nc4ccccn34)o2)c1	-1.0%	?	-27.9%	1.7	-0.5%
COc1ccc2c(C)c(CCC(=O)NCCc3ccc(OC)c(OC)c3)c(=O)oc2c1	·	?	13µM*	·	·
COc1ccc(CNC(=O)c2cccc(S(=O)(=O)N3CCN(C)CC3)c2)cc1	?	-7.6%	12.6%	17.4	0.1%
COc1ccc(C(=O)NCc2ccco2)cc1S(=O)(=O)NC1CC1	2.1%	13.1%	-11.5%	0.0	-0.3%
O=C1N[C@@H](Cc2ccccc2)COC(=O)[C@H](Cc2ccc(F)cc2)C/C=C\C[C@H]1CC(=O)N(CCO)Cc1ccccc1	?	8.2µM*	20.6µM*	-25.7	-24.0%
Cc1ccc(CSC(Nc2ccc(F)cc2)=C(C#N)C#N)cc1	?	3.26µM*	3.66µM*	-56.8*	?
CCCCCCCCCCCCCCC[C@@H](O)[C@H](CO)NC(=O)CCCCCCC	·	0.0%[4.12 µM]	?	·	·
C=CCn1c(O)c(N=NC(=O)CNC(=O)Cc2ccccc2)c2ccccc21	-2.7%	5.2%	-6.6%	33.6	2.0%
CSc1ccc(CCNC(=O)c2ccc(CS(=O)Cc3ccc(Cl)cc3)o2)cc1 (stereo not drawn)	-23.3%	20.6µM*	?	?	-8.8%
c1coc(-c2cc3nc(NC4CCCCC4)ccn3n2)c1	-1.3%	20.6µM*	?	-7.0	19.5%
Cc1cccc(NC(=O)Cn2c(O)c(N=NC(=O)c3ccccc3O)c3ccccc32)c1	?	4.61µM*	-5.2%	5.3	?
CC(=O)N1/C(=C/c2ccc(N(C)C)cc2)C(=O)c2ccccc21	?	0.461µM*	0.517µM*	-95.0*	3.26µM*
Cc1cccc(Cn2cc(S(=O)(=O)c3ccccc3)c(=O)c3cc(F)c(N4CCOCC4)cc32)c1	·	23.1µM*	25.9µM*	·	·
CC(=O)c1cn(C)c(=O)[nH]c1=O	16.9%	1.5%	-1.5%	6.0	9.5%
COc1ccc(/C(C#N)=C/c2c(-c3ccc(Cl)cc3)nc3c(C)cccn23)cc1	13.9%	18.4µM*	?	30.2	18.2%
CN(C)C(=O)c1ccc(Nc2ncnc3sc4c(c23)CCCCC4)cc1	-24.9%	23.1µM*	?	-12.2	?
CN1CCN(CC(=O)Nc2sc3c(c2C(=O)Nc2ccccc2)CCCC3)CC1	?	?	?	?	-23.1%
SMILES	HT1080 IDH1KD tx	TDP1 cell noCPT	DT40 TDP1 CPT	IL1B secr inh	HT1080NT lethal
OCC[C@@H]1C[C@@H](O)[C@H](O)[C@]2(CCc3ccccc3CO2)O1	-0.3%	2.5%	-17.9%	28.7	-0.3%
COC(=O)[C@]12CCCCC=C1N(Cc1ccc3c(c1)OCO3)C(=O)[C@H](CC(=O)NCCC(C)C)C2	1.5%	?	?	?	-12.5%
C[C@@H]1CN([C@@H](C)CO)C(=O)CCCn2nncc2CO[C@H]1CN(C)C(=O)Nc1ccnc(N2CCOCC2)c1	15.2%	5.9%	1.1%	25.1	1.8%
CC(C)CN(CC(C)C)S(=O)(=O)N1CCC(C(=O)NCc2ccc3c(c2)OCO3)CC1	-8.9%	-22.5%	-19.9%	-10.1	-0.1%
COc1ccc(CCNCC2C(Oc3ccc(Cl)cc3)C(=O)N2c2ccccc2C)cc1OC (stereo not drawn)	?	23.1µM*	?	-72.6*	?
COc1ccc(Cn2c(=O)[nH]c3cc(C(=O)N4CCN(c5ccc(OC)cc5)CC4)ccc3c2=O)cc1	4.1%	?	-3.0%	11.1	12.4%
COC(=O)/C=C/c1cccc([C@H]2[C@@H]3C=CC[C@@H](C)[C@@H]3C(=O)N2Cc2ccccc2)c1	-11.2%	16.4µM*	23.1µM*	9.1	-11.3%
CCCn1cnc2cc(NCc3ccc(OC)cc3OC)ccc21	·	23.1µM*	16.4µM*	·	·
CCN1C(=O)/C(=C/c2cn(-c3ccccc3)nc2-c2cccnc2)SC1=S	17.3%	-33.6%	-8.1%	-3.7	20.6%
COc1cc(NS(C)(=O)=O)ccc1Nc1c2ccccc2nc2ccccc12	16.4µM*	0.13µM*	0.206µM*	-105.4*	11.6µM*
Cc1cccn2c(=O)c(C=O)c(N3CCSCC3)nc12	-3.2%	-17.0%	-27.4%	-50.5*	-5.8%
CCOC(=O)c1cnc2c(C)cc(Cl)cc2c1N1CCN(C)CC1	6.3%	?	?	-64.5*	1.5%
COc1ccc(/C=C/CN2CCN(Cc3ccccc3)C(CCO)C2)cc1 (stereo not drawn)	-16.9%	-22.2%	-6.9%	-8.2	-3.4%
CC(C)c1ccc(NC(=O)CCCN2C(=O)NC(C)(C)C2=O)cc1	10.5%	15.4%	-4.0%	28.6	9.7%
O=C(NCCN1CCOCC1)c1ccc(CSc2nc3ccncc3n2Cc2ccc(F)cc2)cc1	-0.9%	?	-17.8%	-18.0	-10.0%
C=CCN(C1CCCCC1)S(=O)(=O)c1ccc2c(c1)oc(=O)n2C	-0.1%	?	8.2µM*	15.1	-4.1%
COc1ccc(S(=O)(=O)N(C)C[C@H]2Oc3c(NC(=O)Cc4ccccc4)cccc3C(=O)N([C@H](C)CO)C[C@@H]2C)cc1	0.5%	-25.8%	?	17.1	-3.1%
COC(=O)c1ccc(NS(=O)(=O)c2ccc(S(=O)(=O)N3CCOCC3)cc2)cc1	4.4%	3.6%	10.0%	-1.6	0.0%
O=C(CN1CCCC1c1ccc2c(c1)OCCO2)NC(=O)Nc1ccccc1 (stereo not drawn)	-4.2%	?	?	-15.5	-9.6%
CCCCOC(=O)CCc1c(C)n[nH]c1C	24.2%	-8.3%	12.4%	·	8.7%
Cc1ccc(NC(=O)Nc2nnc(N3CCCC3)s2)cc1	·	-7.3%	-0.5%	·	·
N#Cc1cccc(-c2nc(NCc3cccnc3)c3ccccc3n2)c1	·	-28.9%	2.2%	·	·

From PubChem
